Test results taken from ChEMBL document CHEMBL3433997, “St. Jude Leishmania screening dataset” (2016).

molecular target: Hexose transporter 1 (Plasmodium falciparum) (UniProt O97467); assay: ST_JUDE_LEISH: Cytotoxicity at 2uM final concentration against transgenic Leishmania Mexicana promastigotes LmPfHT that are glucose transport deficient and complemented with the Plasmodium falciparum hexose transporter. Activity is measured by DNA content using SYBR green in vitro; type: functional

Row | Compound | inhibition [%]
1 | Cc1cccc(CNc2nc(C)cc(N[C@@H](Cc3ccccc3)C(=O)NC3CCCC3)n2)c1 | 12.4
2 | CC(C)(C)OC(=O)NCc1ccc(Nc2nnc(-c3cccc(C(=O)NCCC(c4ccccc4)c4ccccc4)c3)o2)cc1 | 10.6
3 | Clc1ccc(Nc2nc(-c3ccccn3)cs2)nc1 | 27.3
4 | CC1(C)NC(N)=NC(=N)N1OCCSc1ccc(Cl)c(Cl)c1 | 7.48
5 | COc1ccc(CN2CCC(NCc3cccc(-n4ccnc4)c3)CC2)cc1 | 3.17
6 | CCCC(C)Nc1nc(C)cc(N[C@@H](Cc2ccccc2)C(=O)NCCOc2ccccc2)n1 (stereo partly specified) | 3.26
7 | O=C(Nc1cccc(-c2cc(-c3c(Cl)cccc3Cl)no2)c1)c1cncc(-c2cccs2)c1 | 11.1
8 | CCCNC(=O)C1CCN(C(c2ccc(Cl)cc2)c2ccc(Cl)cc2)CC1 | 2.95
9 | Cc1cc(C)c(C(=O)Nc2n[nH]c3nnc(-c4cccc(F)c4F)cc23)c(C)c1 | -0.09
10 | CCCCc1cc(Cc2cnc(N)nc2N)cc(OC)c1OC | 2.41
11 | O=C(Nc1ccc(N2CCCN(Cc3cccc(F)c3)CC2)cc1)c1ccccc1 | -0.73
12 | CC(=O)c1nccc(C)c1N | 1.53
13 | O=C(C=Cc1ccc(-c2nc3ccccc3[nH]2)cc1)NC1CCN(Cc2ccccc2)CC1 | 1.99
14 | CC1CN(c2cc(=O)n(Cc3ccc(NC(=O)Nc4ccc(-c5ccccc5)cc4)cc3)cn2)CC(C)N1 (stereo unspecified) | 1.47
15 | COc1ccc(Nc2nc(C)cc(NCc3ccc(-c4c(C)noc4C)cc3)n2)cc1 | 13.9
16 | O=C(Nc1cc(Cl)ccc1O)c1ccc(Oc2ccc(C(=O)Nc3cc(Cl)ccc3O)cc2)cc1 | -1.96
17 | Fc1ccc(-c2cncc(-c3ccc(F)cc3)n2)cc1 | 6.64
18 | COc1ccc2nccc([C@@H](O)CN3CCC(NCc4cc5cc(Cl)ccc5[nH]4)CC3)c2c1 | 28.1
19 | Cc1cccc2nc(-c3ccc(-c4cccc(NC(=O)c5cncn5C)c4)s3)[nH]c12 | 2.43
20 | CCN1CCN(c2ccc(Nc3ccnc4ccc(Br)cc34)cc2)CC1 | 0.09
21 | O=c1ccc(CNc2nc(NCCc3ccccc3)nc3ccc(Cl)cc23)c[nH]1 | 3.7
22 | N#CCCN1CCN(Cc2ccc(-c3ccc(-c4nc5cc(F)ccc5[nH]4)s3)cc2)CC1 | 0.84
23 | COc1ccc(CNc2nccc3ccc(-c4ccc5nccn5c4)cc23)cc1 | 0.03
24 | O=C(Nc1ccc(Cl)cc1)c1ccc(CN2CCCN(CC3CCCCC3)CC2)cc1 | 7.11
25 | N#Cc1cc(C(=O)c2cc(Cl)ccc2O)cn(-c2cc(Cl)cc(Cl)c2)c1=O | 3.14
26 | N#Cc1ccc(N/C(=N\c2ccccc2Br)N(C2CCCCC2)C2CCCCC2)c(O)c1 | 4.65

molecular target: Glucose transporter (Leishmania mexicana) (UniProt O61059); assay: ST_JUDE_LEISH: Cytotoxicity at 2uM final concentration against transgenic Leishmania Mexicana promastigotes LmGT2 that are glucose transport deficient and complemented with the L. Mexicana glucose transporter 2. Activity is measured by DNA content using SYBR green in vitro; type: functional

Row | Compound | inhibition [%]
27 | O=C(Nc1ccc(OC2CCN(Cc3ccsc3)C2)c(Cl)c1)c1ccc2ncccc2c1 (stereo unspecified) | -0.92
28 | C[C@@H](NC(=O)NC(CCN1CCC2(CC1)CN(S(C)(=O)=O)c1ccccc12)c1ccc(Cl)c(Cl)c1)c1ccccc1 (stereo partly specified) | -3.56
29 | CCCCC(=O)Nc1cc(=O)[nH]c2nc(-c3ccc(Cl)cc3)nn12 | -0.39
30 | CC1CN(Cc2cccc(F)c2)CCN1c1ccc(NC(=O)c2cccs2)cc1 (stereo unspecified) | -2.09
31 | Cc1nc(C)c(-c2ccc(Oc3ccc(OC(F)(F)F)cc3)cc2)c(OC(=O)c2ccccc2)c1Cl | 2.37
32 | CC(CN1CCN(C)CC1)C(=O)Nc1cccc(-c2cccc(-c3nc4cc(F)ccc4[nH]3)c2)c1 (stereo unspecified) | 5.91
33 | O=C(NCCCCN1CC=C(c2ccc3c(c2OCc2ccccc2)CCCC3)CC1)c1ccc(-c2ccc(C(F)(F)F)cc2)cc1 | -2.15
34 | CN1CCN(c2cc(NC(=O)Nc3ccc(-c4ccncc4)c(Cl)c3)ccc2Br)CC1 | 10.5
35 | COc1ccccc1N1CCN(CCCCNC(=O)c2ccc(NC(=O)c3ccc4ccccc4c3)cc2)CC1 | -0.43
36 | Cc1cc(NCCC(=O)NCCOc2ccccc2)nc(NCCc2ccc(F)cc2)n1 | -2.75
37 | CC(Sc1nc2sccc2c(=O)n1C)C(=O)Nc1ccc2c(c1)OCO2 (stereo unspecified) | 3
38 | O=C(Cc1ccccc1)NC(CCN1CCC(NC(=O)c2ccc(Cl)cc2)CC1)c1ccc(Cl)c(Cl)c1 (stereo unspecified) | 1.02
39 | O=C(Cc1cccnc1)Nc1cccc(-c2cccc(-c3nc4cc(C(F)(F)F)ccc4[nH]3)c2)c1 | 1.35
40 | O=S(=O)(ON=C1CCc2ccccc21)c1ccc(Cl)cc1 | 3.35
41 | Cc1cccc(CNc2nc(C)cc(N[C@@H](Cc3ccccc3)C(=O)NC3CCCC3)n2)c1 | 7.72
42 | CC(C)(C)OC(=O)NCc1ccc(Nc2nnc(-c3cccc(C(=O)NCCC(c4ccccc4)c4ccccc4)c3)o2)cc1 | 7.8
43 | Clc1ccc(Nc2nc(-c3ccccn3)cs2)nc1 | 22.7
44 | CC1(C)NC(N)=NC(=N)N1OCCSc1ccc(Cl)c(Cl)c1 | 9.66
45 | COc1ccc(CN2CCC(NCc3cccc(-n4ccnc4)c3)CC2)cc1 | 2.72
46 | CCCC(C)Nc1nc(C)cc(N[C@@H](Cc2ccccc2)C(=O)NCCOc2ccccc2)n1 (stereo partly specified) | 1.16

Row | Compound | inhibition [%]
47 | O=C(Nc1cccc(-c2cc(-c3c(Cl)cccc3Cl)no2)c1)c1cncc(-c2cccs2)c1 | 10.8
48 | CCCNC(=O)C1CCN(C(c2ccc(Cl)cc2)c2ccc(Cl)cc2)CC1 | 0.49
49 | Cc1cc(C)c(C(=O)Nc2n[nH]c3nnc(-c4cccc(F)c4F)cc23)c(C)c1 | 0.28
50 | CCCCc1cc(Cc2cnc(N)nc2N)cc(OC)c1OC | 0.98
51 | O=C(Nc1ccc(N2CCCN(Cc3cccc(F)c3)CC2)cc1)c1ccccc1 | -0.78
52 | CC(=O)c1nccc(C)c1N | 2.57
53 | O=C(C=Cc1ccc(-c2nc3ccccc3[nH]2)cc1)NC1CCN(Cc2ccccc2)CC1 | 5.3
54 | CC1CN(c2cc(=O)n(Cc3ccc(NC(=O)Nc4ccc(-c5ccccc5)cc4)cc3)cn2)CC(C)N1 (stereo unspecified) | -0.75
55 | COc1ccc(Nc2nc(C)cc(NCc3ccc(-c4c(C)noc4C)cc3)n2)cc1 | 2.01
56 | O=C(Nc1cc(Cl)ccc1O)c1ccc(Oc2ccc(C(=O)Nc3cc(Cl)ccc3O)cc2)cc1 | -1
57 | Fc1ccc(-c2cncc(-c3ccc(F)cc3)n2)cc1 | 8.06
58 | COc1ccc2nccc([C@@H](O)CN3CCC(NCc4cc5cc(Cl)ccc5[nH]4)CC3)c2c1 | 2.75
59 | Cc1cccc2nc(-c3ccc(-c4cccc(NC(=O)c5cncn5C)c4)s3)[nH]c12 | -2.47
60 | CCN1CCN(c2ccc(Nc3ccnc4ccc(Br)cc34)cc2)CC1 | -0.25
61 | O=c1ccc(CNc2nc(NCCc3ccccc3)nc3ccc(Cl)cc23)c[nH]1 | 0.86
62 | N#CCCN1CCN(Cc2ccc(-c3ccc(-c4nc5cc(F)ccc5[nH]4)s3)cc2)CC1 | 4.14
63 | COc1ccc(CNc2nccc3ccc(-c4ccc5nccn5c4)cc23)cc1 | -1.93
64 | O=C(Nc1ccc(Cl)cc1)c1ccc(CN2CCCN(CC3CCCCC3)CC2)cc1 | 5.54
65 | N#Cc1cc(C(=O)c2cc(Cl)ccc2O)cn(-c2cc(Cl)cc(Cl)c2)c1=O | 2
66 | N#Cc1ccc(N/C(=N\c2ccccc2Br)N(C2CCCCC2)C2CCCCC2)c(O)c1 | 5.56
